# Whole data set: some 25,000 sequences, median “ln(normalized median fluorescence intensity)” near 6.7, cut for the highest 2% near 10. The sample holds the highest values, similar sequences and a random draw of the others, so the mix is not that of the screen.
# Test system: PfHDP1 homeodomain (GST-tagged)
# Experiment: gcPBM binding intensity (ln(normalized median fluorescence intensity)); higher = stronger DNA binding
# Method in brief: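 Binding intensity values are the highest Masliner-normalised natural-log median intensity among replicate spots of either probe orientation. The binding step lasted 1 h in 1× PBS with 1% milk, 0.2 mg/ml BSA, 0.5% salmon testes DNA and 0.03% Triton X-100, using GST-tagged P. falciparum DNA-binding domains expressed in E. coli on an Agilent 4 × 180k array of primer-extended double-stranded 36-bp intergenic genomic probes plus negative controls. Alexa488 anti-GST antibody and a 488 nm scan detected bound protein.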
row,Sequence,gcPBM binding intensity (ln)
1,ATATATATATATATTGCACACACAATTATTATTATT [CACACA_site8721],10.6
2,TAATTATGCCAACACACACACACACCCAACTAAAAA [CACACA_site8823],6.96
3,TTTTTTTAAATTATATGTACATAATTTTAATTTTAT [XGTACX_site5086],6.43
4,TTAGGAAGCTCACAAAATAAAGTGAAAAGAAGAAAA [XGTACX_negctrl_site572],6.45
5,TAAAATAATATTTATGTGCACATATAATTATTAATT,10.7
6,AAATAATTATTTATCACACATATGTATTTATATATA [CACACA_site4589],6.66
7,TATATATATATATATGTGCACATATTTATATGTTTT,10.3
8,TTATATTATATATATGTGCACATTTTTAAACTTGGA,10.7
9,GTTTTTAATGTTTTGACATGCAATATTAAAAATAAT [TGCATGCA_site174],6.57
10,TATATATATATATATATTTTAAATGATATAAATGGT [TGCATGCA_negctrl_site152],9.23
11,AATCTAATTAAAATCACACATATATTCGTCGTAATA [CACACA_site5855],6.05
12,CATATATGTTATATTTAACACACATATAAGGTACAT [CACACA_site8105],6.51
13,AGAAAGAAAATATATACACACAAAAAAAAATATATA [CACACA_site1412],6.61
14,ATCAAACAAAAAATAAAAAAATGCGACATGTGTACA [TGCATGCA_negctrl_site164],7.34
15,AATTTAATATAATGCACACATAAAAAAAAATTCAAA [CACACA_site2062],10.5
16,ATTACATTTTTAATGCGTACTAAAAATGTATATAAG [XGTACX_site6384],6.6
17,AATGAGCGTTAAAAATGTACAGAAAATTGGAATTAT [XGTACX_site5743],6.75
18,AATGAATCCTTATATACACACATTATTATATTATAT [CACACA_site3108],7.23
19,TTAATATATTATCTGGTGCATAAACACGTTATACCT,10.6
20,ATATAGATGCATAATACACACATCAGATAATTAACC [CACACA_site6871],6.96
21,TGAATATTCATATGCACACAAATTAATATACATAAT [CACACA_site442],10.3
22,ATAGAACTATATTGCACACATAATATATATATATAT [CACACA_site3189],10.7
23,TAATAAAATATGTACGTGCACATAATTATACTAAAA,10.5
24,TTTTTCTTAAAAAATTGTACACATATATATATATAT [XGTACX_site542],9.21
25,CATTTGCCCAGGCACACACACATAAAAAGAAAAATA [CACACA_site356],6.34

row,Sequence,gcPBM binding intensity (ln)
1,ACAATGAGGATATATACACACATACATTAAAAAAAT [CACACA_site6955],6.71
2,TATAAATATAAATACACACACACATCAATACAGATA [CACACA_site5850],6.87
3,TAATAATCAAACTATACACACATAAATAAATATATA [CACACA_site156],6.52
4,TTGTACATCTTTTGCACACGTAATGTTATTAAAATA [CACACA_site4827],10.7
5,ATTTATTTCTTGTTAGTGCACTTTCTTTGGTAAAAT,10.9
6,GTTCAATCGGGTGTTACTTCAAACAAGGAACAACAA [TGCATGCA_negctrl_site471],6.16
7,ACCCATTTTAATTTAGTGCACATTTTACCTTTATAC,10.1
8,AATATAAATAATTATACACACTTAATATATATATAC [CACACA_site5533],6.53
9,ATATTTAAAAATATAGTGCAATTATTCTAATGTGTT,8.89
10,TTAATATGAAATAAATGTACATAATACATAATAAAA [XGTACX_site6194],6.44
11,ATATATTTTTTGAATACACACATATTATCTGTAATA [CACACA_site4826],6.45
12,TAGAAATATATAAATTGTACATGTTTGTATAATATA [XGTACX_site2097],6.44
13,TATATATGTATATGTGTGCACCTTATTTCTTTTATT [GTGCAC_site9513],9.55
14,AAAGGAAAAAAAAGCACACACAATATTACTTGAAAT [CACACA_site2588],6.9
15,TTTCCGTATAATTTTGCACACGAATATAAATTTGAT [CACACA_site137],10.3
16,TTTGAACTCTTAAGTGGTACAAATTTGTATTTTCTC [XGTACX_site2322],6.52
17,TTTAATTATTAAATGGTGCACTTGAAATATAAAAAT,10.1
18,ATTATTCTATATGAAACATGCATACATTTGTATTTT [TGCATGCA_site823],6.53
19,TGTTGTAAATTAAAGACATGCACGTGAGAAAATATA [TGCATGCA_site285],11
20,CATCCACATATATGTACACACATATATATATATATA [CACACA_site2964],9.46
21,GTATATCACACATTTGCATGTTGTCAATAGTTTATC [TGCATGCA_site134],6.93
22,TAAAAATTGCACAGAAGTACAGTATAAATATATATA [XGTACX_site3421],10.2
23,TAAAGAAACTATTCAACACACGGTCTAATTATTACA [CACACA_site1064],6.15
24,CATTATGTTGTAAATACACACATACATATACATACA [CACACA_site8143],6.76

# From the supplement of paper PMC11417369
